Assay results published in the supplement of paper PMC10849652.
Of roughly 7,900 targets only a part is listed; those with a hit were picked by preference. About 0.6% of all pairs of compound and target were hits. Unmarked numbers belong to inactive results.

Legend:
Assay in all cases: log2 fold change, soluble protein after heating vs DMSO (PISA); higher = thermal stabilisation; K562 cells, 10 uM, 30 min; active = over 0.2 and 3.5 SD of the protein, either way, in both replicates (recomputed)
IRAK-1-4 Inhibitor I = compound: C1COCCN1CCN2C3=CC=CC=C3N=C2NC(=O)C4=CC(=CC=C4)[N+](=O)[O-] [IRAK-1-4 Inhibitor I]
Procedure, shortened: (§1)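 For each measurement, 10 μM compound was applied for 30 min to K562 cells at 2×10^6 cells/mL. Aliquots were heated for 3 min across 48°C-58°C, pooled, and extracted in PBS with 0.5% NP-40 at 4°C; the supernatant after 21,000xg for 90 min was soluble protein. This was quantified by TMTpro 16plex LC-MS/MS with channel sums equalised, and thermal stability was reported relative to control samples from duplicates, on a log2 fold-change scale.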

ibrutinib = compound: C=CC(=O)N1CCC[C@@H](n2nc(-c3ccc(Oc4ccccc4)cc3)c3c(N)ncnc32)C1 [ibrutinib]
Procedure, shortened: as §1

[1] = compound: CC(=O)c1cnc2ccc(-c3cc(Cl)c(O)c(Cl)c3)nc2c1N[C@H]1CC[C@H](CN(C)C)CC1
Procedure, shortened: as §1

ralimetinib = compound: CC(C)(C)Cn1c(N)nc2ccc(-c3[nH]c(C(C)(C)C)nc3-c3ccc(F)cc3)nc21 [ralimetinib]
Procedure, shortened: as §1

[2] = compound: CC(C)(O)CC(=O)NCCn1ccc2ncnc(Nc3ccc(Oc4cccc(C(F)(F)F)c4)c(Cl)c3)c21
Procedure, shortened: as §1

[3] = compound: CC(C)C1=C2N=C(C=C(N2N=C1)NCC3=CC=CC=C3)NCCCCCCN
Procedure, shortened: as §1

[4] = compound: CC(C)C[C@@H](C=O)NC(=O)[C@H](CC(C)C)NC(=O)[C@H](CC(C)C)NC(=O)OCc1ccccc1
Procedure, shortened: as §1

pinometostat = compound: CC(C)N(C[C@H]1O[C@@H](n2cnc3c(N)ncnc32)[C@H](O)[C@@H]1O)[C@H]1C[C@@H](CCc2nc3cc(C(C)(C)C)ccc3[nH]2)C1 [pinometostat]
Procedure, shortened: as §1

[5] = compound: CC1=C(C(CC(=O)N1)C2=CC=C(C=C2)C(F)(F)F)C(=O)NC3=C(C=C4C(=C3)C=NN4)F
Procedure, shortened: as §1

[6] = compound: CC1=C(C2=C(C=C1)C(=O)C3=CC=CC=C3N2CCCN)C
Procedure, shortened: as §1

[7] = compound: CC1=C(C=C(C=C1)NC(=O)C2=CC(=CC=C2)C(C)(C)C#N)NC3=CC4=C(C=C3)N=CN(C4=O)C
Procedure, shortened: as §1

[8] = compound: CC1=C(C=C(C=C1)NC(=O)C2=CC(=CC=C2)N(C)C)NC(=O)C3=CC=C(C=C3)O
Procedure, shortened: as §1

[9] = compound: CC1=CC=C(C=C1)SC2=C3C=C(SC3=CN=C2)C(=O)N
Procedure, shortened: as §1

[10] = compound: CC1=NC(=CC=C1)C2=C(N=C(N2)C(C)(C)C)C3=CC4=NC=CN=C4C=C3
Procedure, shortened: as §1

Nexturastat A = compound: CCCCN(Cc1ccc(C(=O)NO)cc1)C(=O)Nc1ccccc1 [Nexturastat A]
Procedure, shortened: as §1

vemurafenib = compound: CCCS(=O)(=O)Nc1ccc(F)c(C(=O)c2c[nH]c3ncc(-c4ccc(Cl)cc4)cc23)c1F [vemurafenib]
Procedure, shortened: as §1

[11] = compound: CCCS(=O)(=O)Nc1ccc(F)c(C(=O)c2c[nH]c3ncc(Cl)cc23)c1F
Procedure, shortened: as §1

[12] = compound: CCCc1cc(C)[nH]c(=O)c1CNC(=O)c1cc(-c2ccnc(N3CCN(C)CC3)c2)cc2c1cnn2C(C)C
Procedure, shortened: as §1

givinostat = compound: CCN(CC)Cc1ccc2cc(COC(=O)Nc3ccc(C(=O)NO)cc3)ccc2c1 [givinostat]
Procedure, shortened: as §1

barasertib = compound: CCN(CCCOc1ccc2c(Nc3cc(CC(=O)Nc4cccc(F)c4)[nH]n3)ncnc2c1)CCOP(=O)(O)O [barasertib]
Procedure, shortened: as §1

Sequence of UniProt Q13469 (Q13469 whole entry, looked up): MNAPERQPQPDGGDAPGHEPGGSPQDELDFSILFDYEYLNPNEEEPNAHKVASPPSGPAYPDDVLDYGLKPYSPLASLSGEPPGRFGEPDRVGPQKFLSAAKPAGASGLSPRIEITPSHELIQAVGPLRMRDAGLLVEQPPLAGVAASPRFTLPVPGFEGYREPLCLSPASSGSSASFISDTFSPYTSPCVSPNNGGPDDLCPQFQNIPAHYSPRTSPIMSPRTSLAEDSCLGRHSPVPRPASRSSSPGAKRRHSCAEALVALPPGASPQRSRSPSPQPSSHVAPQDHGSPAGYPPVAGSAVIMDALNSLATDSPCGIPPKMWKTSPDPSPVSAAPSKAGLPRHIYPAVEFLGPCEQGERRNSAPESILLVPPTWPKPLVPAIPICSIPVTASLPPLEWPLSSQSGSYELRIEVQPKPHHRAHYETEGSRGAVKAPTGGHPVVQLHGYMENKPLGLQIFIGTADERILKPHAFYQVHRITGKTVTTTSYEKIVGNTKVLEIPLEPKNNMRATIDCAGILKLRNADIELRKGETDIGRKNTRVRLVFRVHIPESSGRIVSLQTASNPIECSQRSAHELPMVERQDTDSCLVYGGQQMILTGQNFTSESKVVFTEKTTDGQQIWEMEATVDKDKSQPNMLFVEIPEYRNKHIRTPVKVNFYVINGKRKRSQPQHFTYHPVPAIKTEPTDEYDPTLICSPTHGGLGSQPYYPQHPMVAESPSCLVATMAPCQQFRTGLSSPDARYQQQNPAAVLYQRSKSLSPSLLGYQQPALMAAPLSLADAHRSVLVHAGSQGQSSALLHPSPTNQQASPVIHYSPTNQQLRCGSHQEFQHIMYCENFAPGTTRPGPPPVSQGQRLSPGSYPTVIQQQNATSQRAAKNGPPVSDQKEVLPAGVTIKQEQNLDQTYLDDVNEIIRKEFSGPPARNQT
Sequence of UniProt O43809 (O43809 whole entry, looked up): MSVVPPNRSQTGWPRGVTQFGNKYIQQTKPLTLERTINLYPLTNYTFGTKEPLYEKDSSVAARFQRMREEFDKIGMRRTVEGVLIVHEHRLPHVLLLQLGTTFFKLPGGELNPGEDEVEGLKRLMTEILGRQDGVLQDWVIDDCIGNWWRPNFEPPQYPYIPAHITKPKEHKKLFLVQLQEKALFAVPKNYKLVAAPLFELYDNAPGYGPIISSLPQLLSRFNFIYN
Sequence of UniProt O95169 (O95169 whole entry, looked up): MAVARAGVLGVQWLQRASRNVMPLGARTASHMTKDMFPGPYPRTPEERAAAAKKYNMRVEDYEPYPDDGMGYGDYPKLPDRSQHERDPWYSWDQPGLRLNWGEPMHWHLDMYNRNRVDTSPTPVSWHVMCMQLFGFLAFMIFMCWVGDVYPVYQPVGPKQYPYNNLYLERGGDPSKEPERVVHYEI
Sequence of UniProt Q8NBF2 (Q8NBF2 whole entry, looked up): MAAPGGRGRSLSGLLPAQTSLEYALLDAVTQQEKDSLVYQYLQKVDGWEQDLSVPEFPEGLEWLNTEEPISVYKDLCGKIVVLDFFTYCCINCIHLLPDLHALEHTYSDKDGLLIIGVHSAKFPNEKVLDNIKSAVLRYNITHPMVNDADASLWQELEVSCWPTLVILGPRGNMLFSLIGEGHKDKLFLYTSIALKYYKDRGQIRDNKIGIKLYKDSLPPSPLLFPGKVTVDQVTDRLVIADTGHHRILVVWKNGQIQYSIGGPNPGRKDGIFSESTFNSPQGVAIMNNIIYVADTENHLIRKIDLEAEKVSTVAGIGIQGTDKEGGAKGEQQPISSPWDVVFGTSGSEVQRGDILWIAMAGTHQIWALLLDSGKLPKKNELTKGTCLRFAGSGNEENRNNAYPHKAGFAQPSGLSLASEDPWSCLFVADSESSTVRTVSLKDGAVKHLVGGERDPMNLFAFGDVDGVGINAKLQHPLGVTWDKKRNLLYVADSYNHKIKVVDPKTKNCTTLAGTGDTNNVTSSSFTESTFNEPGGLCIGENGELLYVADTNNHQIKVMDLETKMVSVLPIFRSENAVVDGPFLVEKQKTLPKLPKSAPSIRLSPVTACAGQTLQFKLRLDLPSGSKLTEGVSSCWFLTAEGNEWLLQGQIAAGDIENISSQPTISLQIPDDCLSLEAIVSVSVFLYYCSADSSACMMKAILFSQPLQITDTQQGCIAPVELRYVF
Sequence of UniProt Q9HBL8 (Q9HBL8 whole entry, looked up): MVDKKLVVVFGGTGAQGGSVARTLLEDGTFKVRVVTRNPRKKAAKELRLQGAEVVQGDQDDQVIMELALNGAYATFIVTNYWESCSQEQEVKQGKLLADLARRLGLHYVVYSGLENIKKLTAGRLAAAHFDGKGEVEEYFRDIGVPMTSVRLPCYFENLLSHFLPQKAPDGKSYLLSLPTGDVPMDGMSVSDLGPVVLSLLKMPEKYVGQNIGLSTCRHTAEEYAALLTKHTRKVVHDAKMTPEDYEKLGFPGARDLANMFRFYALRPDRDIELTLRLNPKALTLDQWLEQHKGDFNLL
Sequence of UniProt Q9H1E3 (Q9H1E3 whole entry, looked up): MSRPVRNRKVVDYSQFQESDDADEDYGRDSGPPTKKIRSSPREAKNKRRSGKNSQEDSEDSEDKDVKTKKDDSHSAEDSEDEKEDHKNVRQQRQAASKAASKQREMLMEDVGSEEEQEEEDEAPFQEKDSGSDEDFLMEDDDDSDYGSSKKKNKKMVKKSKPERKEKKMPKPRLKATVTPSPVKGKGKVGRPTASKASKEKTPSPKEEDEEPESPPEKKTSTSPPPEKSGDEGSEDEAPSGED
Sequence of UniProt P11586 (P11586 whole entry, looked up): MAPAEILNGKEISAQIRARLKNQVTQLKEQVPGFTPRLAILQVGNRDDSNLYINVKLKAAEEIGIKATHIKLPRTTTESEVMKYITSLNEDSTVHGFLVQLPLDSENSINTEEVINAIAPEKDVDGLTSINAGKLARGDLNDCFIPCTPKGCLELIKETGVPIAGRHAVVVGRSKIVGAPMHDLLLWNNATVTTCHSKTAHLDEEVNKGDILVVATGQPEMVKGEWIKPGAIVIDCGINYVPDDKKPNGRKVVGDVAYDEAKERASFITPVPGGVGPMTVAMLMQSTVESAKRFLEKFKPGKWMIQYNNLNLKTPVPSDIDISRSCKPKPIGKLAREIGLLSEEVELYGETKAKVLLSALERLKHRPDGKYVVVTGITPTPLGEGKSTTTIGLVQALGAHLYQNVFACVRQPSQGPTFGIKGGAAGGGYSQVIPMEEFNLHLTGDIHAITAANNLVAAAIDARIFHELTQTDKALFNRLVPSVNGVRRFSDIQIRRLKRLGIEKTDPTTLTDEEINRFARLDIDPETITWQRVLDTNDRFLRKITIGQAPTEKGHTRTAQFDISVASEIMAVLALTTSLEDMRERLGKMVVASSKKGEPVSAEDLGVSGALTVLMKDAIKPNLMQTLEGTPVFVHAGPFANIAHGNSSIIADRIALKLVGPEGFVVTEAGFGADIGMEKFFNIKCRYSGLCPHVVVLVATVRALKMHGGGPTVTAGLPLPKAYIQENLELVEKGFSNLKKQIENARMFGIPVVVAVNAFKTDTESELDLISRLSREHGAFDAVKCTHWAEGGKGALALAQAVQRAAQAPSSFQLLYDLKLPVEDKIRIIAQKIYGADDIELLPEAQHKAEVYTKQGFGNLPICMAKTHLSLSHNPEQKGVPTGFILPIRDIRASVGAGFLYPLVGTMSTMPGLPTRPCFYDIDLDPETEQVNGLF
Sequence of UniProt Q96MF7 (Q96MF7 whole entry, looked up): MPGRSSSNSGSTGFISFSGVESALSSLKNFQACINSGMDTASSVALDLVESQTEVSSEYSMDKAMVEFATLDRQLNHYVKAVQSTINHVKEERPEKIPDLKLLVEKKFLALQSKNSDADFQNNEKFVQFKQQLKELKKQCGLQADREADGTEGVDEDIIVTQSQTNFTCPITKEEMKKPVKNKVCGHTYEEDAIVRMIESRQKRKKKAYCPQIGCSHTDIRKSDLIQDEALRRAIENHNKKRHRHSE
Sequence of UniProt O75323 (O75323 whole entry, looked up): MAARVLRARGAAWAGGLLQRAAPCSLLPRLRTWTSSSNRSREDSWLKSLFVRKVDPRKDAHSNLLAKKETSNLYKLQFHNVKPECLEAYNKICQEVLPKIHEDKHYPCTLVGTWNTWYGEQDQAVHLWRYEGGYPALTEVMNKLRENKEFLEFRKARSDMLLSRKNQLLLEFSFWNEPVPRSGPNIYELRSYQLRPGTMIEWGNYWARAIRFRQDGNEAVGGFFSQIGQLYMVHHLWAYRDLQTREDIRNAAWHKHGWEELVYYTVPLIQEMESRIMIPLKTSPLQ
Sequence of UniProt Q9NRP0 (Q9NRP0 whole entry, looked up): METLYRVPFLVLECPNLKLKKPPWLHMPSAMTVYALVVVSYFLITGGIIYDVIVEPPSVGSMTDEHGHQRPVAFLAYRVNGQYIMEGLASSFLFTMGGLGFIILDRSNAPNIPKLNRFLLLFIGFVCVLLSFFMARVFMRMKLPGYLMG
Sequence of UniProt Q13153 (Q13153 whole entry, looked up): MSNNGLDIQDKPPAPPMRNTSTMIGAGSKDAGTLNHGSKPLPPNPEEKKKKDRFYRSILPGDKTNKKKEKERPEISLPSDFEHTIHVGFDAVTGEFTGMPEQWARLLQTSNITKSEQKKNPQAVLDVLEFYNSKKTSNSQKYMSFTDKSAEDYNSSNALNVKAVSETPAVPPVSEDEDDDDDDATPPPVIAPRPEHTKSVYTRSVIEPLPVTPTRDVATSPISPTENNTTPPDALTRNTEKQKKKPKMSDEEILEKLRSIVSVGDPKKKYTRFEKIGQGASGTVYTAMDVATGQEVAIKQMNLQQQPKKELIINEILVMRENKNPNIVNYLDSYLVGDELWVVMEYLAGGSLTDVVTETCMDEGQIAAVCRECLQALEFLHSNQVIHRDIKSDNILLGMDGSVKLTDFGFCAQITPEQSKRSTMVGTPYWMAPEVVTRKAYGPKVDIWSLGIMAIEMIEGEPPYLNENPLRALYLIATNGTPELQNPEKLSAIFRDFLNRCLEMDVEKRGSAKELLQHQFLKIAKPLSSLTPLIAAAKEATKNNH

Row | Target | log2 fold change (IRAK-1-4 Inhibitor I) | log2 fold change (ibrutinib) | log2 fold change [1] | log2 fold change (ralimetinib) | log2 fold change [2] | log2 fold change [3] | log2 fold change [4] | log2 fold change (pinometostat) | log2 fold change [5] | log2 fold change [6] | log2 fold change [7] | log2 fold change [8] | log2 fold change [9] | log2 fold change [10] | log2 fold change (Nexturastat A) | log2 fold change (vemurafenib) | log2 fold change [11] | log2 fold change [12] | log2 fold change (givinostat) | log2 fold change (barasertib)
1 | NUDT21 (UniProt O43809) | -0.057 | 0.014 | -0.33 (active) | -0.022 | 0.077 | 0.066 | 0.034 | -0.022 | -0.005 | 0.246 (active) | 0.052 | 0.077 | -0.007 | 0.019 | 0 | 0.02 | -0.053 | -0.013 | -0.033 | -0.023
2 | NELFB isoform 2 (UniProt Q8WX92) | -0.03 | -0.045 | -0.144 | -0.067 | -0.154 | -0.112 | 0.001 | 0.022 | 0.017 | 0.042 | -0.026 | -0.062 | 0.035 | 0.05 | -0.032 | 0.06 | 0.08 | -0.007 | 0.069 | 0.046
3 | NMRAL1 (UniProt Q9HBL8) | 0.058 | 0.874 (active) | 0.467 | -0.016 | -0.121 | 0 | -0.007 | 0 | -0.257 | 0.281 | 1.01 (active) | 0.029 | 0.025 | -0.151 | -0.138 | 0.003 | -0.074 | 0.234 | 0.027 | -0.021
4 | NUCKS1 (UniProt Q9H1E3) | 0.094 | -0.018 | 0.208 | -0.054 | 0.018 | 0.138 | -0.029 | -0.061 | 0.021 | -0.454 (active) | -0.036 | 0.065 | -0.014 | 0.044 | -0.061 | 0.017 | -0.061 | -0.076 | -0.004 | 0.008
5 | MTHFD1 (UniProt P11586) | 0.01 | -0.014 | -0.068 | -0.001 | -0.082 | -0.102 | -0.005 | -0.034 | -0.023 | 0.073 | 0.052 | -0.026 | 0.003 | 0.042 | -0.046 | 0.06 | 0.046 | -0.013 | 0.048 | 0.038
6 | NFATC2 (UniProt Q13469) | -0.075 | -0.008 | -0.635 (active) | -0.001 | 0.011 | -0.055 | 0.099 | 0.102 | 0.013 | -0.033 | -0.046 | -0.079 | -0.031 | 0.018 | 0.12 | 0.038 | 0.041 | 0.086 | 0.192 | 0.107
7 | OSTC (UniProt Q9NRP0) | -0.002 | -0.013 | -0.022 | 0.004 | -0.055 | -0.377 (active) | -0.046 | -0.023 | -0.031 | 0.119 | 0.001 | 0.001 | 0.047 | 0.058 | -0.114 | -0.115 | 0.068 | -0.058 | 0.076 | 0.061
8 | NOL7 (UniProt Q9UMY1) | -0.139 | 0.036 | 0.158 | 0.041 | 0.043 | 0.016 | 0.141 | 0.242 | 0.059 | -0.485 | -0.06 | -0.055 | -0.048 | -0.193 | 0.214 | -0.14 | -0.121 | 0.088 | 0.031 | -0.092
9 | NHLRC2 (UniProt Q8NBF2) | 0.039 | 0.07 | -0.02 | -0.122 | -0.026 | -0.124 | 0.143 | 0.013 | 0.004 | 0.023 | -0.06 | 0.225 | -0.014 | -0.014 | -0.055 | -0.053 | -0.048 | -0.076 | -0.006 | -0.004
10 | MON1B (UniProt Q7L1V2) | 0.047 | 0.037 | -0.013 | 0.095 | -0.006 | -0.406 (active) | 0 | -0.039 | -0.023 | 0 | 0.064 | -0.003 | 0.071 | 0.019 | -0.058 | -0.005 | 0.032 | -0.036 | 0.024 | 0.005
11 | NIPSNAP2 (UniProt O75323) | 0.018 | 0.115 | -0.084 | -0.054 | 0.049 | 0.014 | -0.015 | -0.034 | 0.002 | 0.031 | 0.06 | -0.044 | 0.055 | 0 | -0.072 | 0.06 | 0.029 | 0.007 | -0.081 | 0.019
12 | NMD3 (UniProt Q96D46) | 0.001 | -0.046 | 0.017 | -0.049 | -0.104 | -0.069 | -0.141 | -0.026 | -0.064 | -0.392 (active) | 0.03 | -0.061 | -0.009 | 0.067 | -0.079 | 0.077 | 0.03 | -0.004 | -0.024 | 0.015
13 | OTUD4 (UniProt Q01804) | 0.007 | 0.008 | -0.029 | 0.1 | 0.013 | 0.035 | 0.052 | 0.128 | -0.033 | 0.244 | -0.038 | -0.017 | -0.035 | -0.069 | 0.055 | -0.016 | 0.007 | -0.03 | 0.05 | -0.083
14 | NDUFB8 (UniProt O95169) | 0.001 | -0.01 | -0.004 | -0.063 | -0.36 (active) | -0.042 | 0.059 | 0.003 | 0.081 | 0.103 | 0.01 | -0.068 | 0.023 | 0.024 | 0.045 | 0.099 | -0.04 | -0.025 | -0.048 | 0.023
15 | NSMCE2 (UniProt Q96MF7) | -0.023 | -0.171 | -0.107 | 0.176 | 0.051 | 0.122 | -0.083 | -0.001 | -0.056 | -0.122 | 0.019 | -0.052 | 0.006 | 0.056 | 0.064 | -0.007 | 0.021 | 0.018 | -0.076 | 0.078
16 | PAK1 isoform 2 (UniProt Q13153) | 0.018 | 0.048 | 0.158 | -0.066 | -0.025 | 0 | -0.046 | -0.038 | 0.192 | 0.051 | 0.035 | -0.072 | 0.114 | 0.003 | -0.01 | 0.019 | -0.036 | -0.075 | -0.054 | -0.001
